Laboratory results: PubChem BioAssay AID1159580 (chemical genetic matrix, 2015)
Hit rate of the full screen: of about 5,500 compounds, about 2,000 (36%) were called active. Inconclusive results (about 18%) are left out. Cut-off read from the data, not from the text of the source: active = normalized growth mostly below about 0.91 (no sharp cut-off); inconclusive = no clear call, values can overlap the other calls; inactive = mostly above about 0.92. The list shows a part of the results.

Experiment: chemical genetic growth profiling, strain panel (AID 1159580);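 note: tested at 20 µM; growth read once vehicle control cultures reached saturation at 30 °C; 1 = growth at the plate median or of vehicle wells; lower values mean less growth of the strain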
Details: S. cerevisiae deletion strains, growth OD
[1] = locus YDL101C, strain DUN1, hits give low values
[2] = locus YHR030C, strain SLT2, hits give low values
[3] = locus YNL153C, strain GIM3, hits give low values
[4] = locus YNL322C, strain KRE1, hits give low values

Measured: normalized growth

O=C(Nc1ccccc1C(=O)NC1CCCCNC1=O)c1cccs1 (configuration not stated)
inactive: locus YAL013W, strain DEP1, hits give low values 1 | locus YBR229C, strain ROT2, hits give low values 1.01 | [1] 1 | locus YDL134C, strain PPH21, hits give low values 1.01 | locus YDR150W, strain NUM1, hits give low values 0.996 | locus YEL061C, strain CIN8, hits give low values 1.01 | locus YGR078C, strain PAC10, hits give low values 1 | [2] 1.02 | locus YHR087W, strain rtc3, hits give low values 1.02 | locus YJL187C, strain SWE1, hits give low values 1.01 | locus YJR043C, strain POL32, hits give low values 0.972 | locus YJR075W, strain HOC1, hits give low values 1.02 | locus YLR039C, strain RIC1, hits give low values 1.06 | locus YLR058C, strain SHM2 (second series), hits give low values 1 | locus YLR085C, strain ARP6, hits give low values 1.01 | locus YLR262C, strain YPT6, hits give low values 1.03 | locus YML094W, strain GIM5, hits give low values 1.02 | locus YMR219W, strain ESC1, hits give low values 1.01 | locus YMR263W, strain SAP30, hits give low values 1.01 | [3] 1 | locus YNL298W, strain CLA4 (second series), hits give low values 1.03 | [4] 1 | locus YNR030W, strain Alg12, hits give low values 1.02 | locus YPL055C, strain LGE1, hits give low values 0.998 | locus YPL241C, strain CIN2, hits give low values 1.03 | locus YPR135W, strain CTF4, hits give low values 1.01

O=C(O)[C@@H]1C[C@H](C(=O)O)N1
inactive: locus YAL040C, strain CLN3, hits give low values 0.943 | locus YCL061C, strain MRC1 (second series), hits give low values 0.984 | locus YDR363W, strain ESC2, hits give low values 1.06 | locus YER002W, strain NOP16, hits give low values 0.988 | [3] 0.986 | locus YNL175C, strain NOP13, hits give low values 0.99 | locus YNL197C, strain WHI3, hits give low values 0.967 | locus YNL224C, strain SQS1, hits give low values 0.965 | [4] 0.987 | locus YOR083W, strain WHI5 (second series), hits give low values 0.973

O=C(NCc1ccco1)c1ccc(Oc2cc(Cl)cc(Cl)c2)o1
inactive: locus YAR019C, strain CDC15, hits give low values 0.961 | locus YBL105C, strain PKC1, hits give low values 0.96 | locus YBR135W, strain CKS1, hits give low values 0.964 | locus YBR136W, strain MEC1, hits give low values 0.964 | locus YBR160W, strain CDC28, hits give low values 0.967 | locus YDL017W, strain CDC7, hits give low values 0.969 | locus YDL028C, strain MPS1, hits give low values 0.967 | [1] 0.964 | locus YDL108W, strain KIN28, hits give low values 0.96 | locus YDL132W, strain cdc53, hits give low values 0.957 | locus YDL214C, strain PRR2, hits give low values 0.936 | locus YDR052C, strain DBF4, hits give low values 0.968 | locus YDR054C, strain cdc34, hits give low values 0.957 | locus YDR226W, strain ADK1, hits give low values 0.959 | locus YDR477W, strain SNF1, hits give low values 0.952 | locus YER123W, strain YCK3, hits give low values 0.932 | locus YER133W, strain GLC7, hits give low values 0.932 | locus YFL009W, strain cdc4, hits give low values 0.957 | locus YFL029C, strain CAK1, hits give low values 0.951 | locus YFR003C, strain YPI1, hits give low values 0.962 | locus YFR019W, strain FAB1, hits give low values 0.96 | locus YFR028C, strain CDC14, hits give low values 0.957 | locus YGR040W, strain KSS1, hits give low values 0.948 | locus YGR052W, strain FMP48, hits give low values 0.95 | locus YGR092W, strain DBF2, hits give low values 0.957 | [2] 1.05 | locus YHR079C, strain IRE1, hits give low values 1 | locus YHR082C, strain KSP1, hits give low values 0.994 | locus YHR205W, strain SCH9, hits give low values 0.952 | locus YIL147C, strain SLN1, hits give low values 0.964 | locus YJL095W, strain BCK1, hits give low values 0.931 | locus YJL128C, strain PBS2, hits give low values 0.914 | locus YJL157C, strain FAR1, hits give low values 0.941 | locus YJR016C, strain ILV3, hits give low values 0.955 | locus YJR066W, strain TOR1 (second series), hits give low values 0.974 | locus YJR066W, strain TOR1, hits give low values 1.03 | locus YKL048C, strain ELM1, hits give low values 0.939 | locus YKL067W, strain YNK1, hits give low values 0.945 | locus YKL101W, strain HSL1, hits give low values 0.917 | locus YKL193C, strain SDS22, hits give low values 0.958 | locus YKL203C, strain TOR2, hits give low values 1.01 | locus YLR133W, strain CKI1, hits give low values 0.931 | locus YLR403W, strain SFP1, hits give low values 0.968 | locus YML070W, strain DAK1, hits give low values 0.94 | locus YMR001C, strain CDC5, hits give low values 0.956 | locus YMR205C, strain PFK2 (second series), hits give low values 0.942 | locus YMR277W, strain FCP1, hits give low values 0.958 | locus YNL006W, strain LST8, hits give low values 0.971 | locus YNL020C, strain ARK1, hits give low values 0.939 | locus YNL161W, strain CBK1, hits give low values 0.967 | locus YNL183C, strain NPR1, hits give low values 0.963 | locus YNL207W, strain RIO2, hits give low values 0.947 | locus YNL222W, strain SSU72, hits give low values 0.964 | locus YNL307C, strain MCK1 (second series), hits give low values 0.93 | locus YOL078W, strain AVO1, hits give low values 0.953 | locus YOL136C, strain PFK27, hits give low values 0.907 | locus YOR061W, strain CKA2, hits give low values 0.942 | locus YOR119C, strain RIO1, hits give low values 1.01 | locus YOR231W, strain MKK1, hits give low values 0.883 | locus YOR329C, strain SCD5, hits give low values 0.965 | locus YPL031C, strain PHO85, hits give low values 0.942 | locus YPL153C, strain RAD53, hits give low values 0.969 | locus YPL204W, strain HRR25, hits give low values 0.941 | locus YPL209C, strain IPL1, hits give low values 0.961 | locus YPL256C, strain CLN2, hits give low values 0.906 | locus YPR025C, strain CCL1, hits give low values 0.961 | locus YPR106W, strain ISR1, hits give low values 0.958 | locus YPR111W, strain DBF20, hits give low values 0.949 | strain NNK1, hits give low values 0.942 | strain TSCII, hits give low values 0.955
active: locus YLR113W, strain HOG1, hits give low values 0.761
